Assay results: PMC11062922 (Nature Chemical Biology, 2023)
Read-outs that look alike come from different tables or passages of the source.

Legend:
[1] = test system: AAK1; parameters: species or system human, MV4-11 + K-562 + COLO205 + SK-N-BE2 + OVCAR-8; conditions: read-out: apparent Kd, n = 1
[2] = test system: BMP2K; parameters: species or system human, MV4-11 + K-562 + COLO205 + SK-N-BE2 + OVCAR-8; conditions: read-out: apparent Kd, compound concentrations: 100 nM and 1000 nM (sheet 'Samples'), n = 1
[3] = test system: CLK4; parameters: species or system human, MV4-11 + K-562 + COLO205 + SK-N-BE2 + OVCAR-8; conditions: read-out: apparent Kd, n = 1
[4] = test system: GAK; parameters: species or system human, MV4-11 + K-562 + COLO205 + SK-N-BE2 + OVCAR-8; conditions: read-out: apparent Kd, n = 1
[5] = test system: GSK3B; parameters: species or system human, MV4-11 + K-562 + COLO205 + SK-N-BE2 + OVCAR-8; conditions: read-out: apparent Kd, n = 1
[6] = test system: PKN1; parameters: species or system human, MV4-11 + K-562 + COLO205 + SK-N-BE2 + OVCAR-8; conditions: read-out: apparent Kd, n = 1
[7] = test system: PRKAG1; parameters: species or system human, MV4-11 + K-562 + COLO205 + SK-N-BE2 + OVCAR-8; conditions: read-out: apparent Kd; compound concentrations: 100 nM and 1000 nM (sheet 'Samples'), CATDS: 1.9025331184012301E-2; n = 1
[8] = target: Q6ZSR9 (human, UniProt Q6ZSR9); parameters: species or system MV4-11 + K-562 + COLO205 + SK-N-BE2 + OVCAR-8; conditions: read-out: apparent Kd, n = 1
Sequence of Q6ZSR9 (Q6ZSR9 whole entry, looked up): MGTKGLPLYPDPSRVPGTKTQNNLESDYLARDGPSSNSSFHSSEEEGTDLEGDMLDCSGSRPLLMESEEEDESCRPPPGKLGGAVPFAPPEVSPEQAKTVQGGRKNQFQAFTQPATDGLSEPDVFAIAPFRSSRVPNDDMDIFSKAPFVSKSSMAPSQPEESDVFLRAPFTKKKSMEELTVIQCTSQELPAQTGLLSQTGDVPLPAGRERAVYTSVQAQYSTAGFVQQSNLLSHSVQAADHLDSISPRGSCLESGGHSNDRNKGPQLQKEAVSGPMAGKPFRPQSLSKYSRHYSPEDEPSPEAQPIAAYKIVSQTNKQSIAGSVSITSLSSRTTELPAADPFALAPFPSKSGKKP

[9] = test system: CLK1; parameters: species or system human, MV4-11 + K-562 + COLO205 + SK-N-BE2 + OVCAR-8; conditions: read-out: apparent Kd, n = 1
[10] = test system: CSNK2A1;CSNK2A3; parameters: species or system human, MV4-11 + K-562 + COLO205 + SK-N-BE2 + OVCAR-8; conditions: read-out: apparent Kd, n = 1
[11] = test system: CSNK2A2; parameters: species or system human, MV4-11 + K-562 + COLO205 + SK-N-BE2 + OVCAR-8; conditions: read-out: apparent Kd, compound concentrations: 100 nM and 1000 nM (sheet 'Samples'), n = 1
[12] = test system: FLT4; parameters: species or system human, MV4-11 + K-562 + COLO205 + SK-N-BE2 + OVCAR-8; conditions: read-out: apparent Kd; compound concentrations: 100 nM and 1000 nM (sheet 'Samples'), CATDS: 2.0623462365067999E-2; n = 1
[13] = test system: GSK3A; parameters: species or system human, MV4-11 + K-562 + COLO205 + SK-N-BE2 + OVCAR-8; conditions: read-out: apparent Kd, n = 1
[14] = test system: MELK; parameters: species or system human, MV4-11 + K-562 + COLO205 + SK-N-BE2 + OVCAR-8; conditions: read-out: apparent Kd, n = 1
[15] = test system: RET; parameters: species or system human, MV4-11 + K-562 + COLO205 + SK-N-BE2 + OVCAR-8; conditions: read-out: apparent Kd; compound concentrations: 100 nM and 1000 nM (sheet 'Samples'), CATDS: 1.8914319657445101E-2; n = 1
[16] = test system: PAK4; parameters: species or system human, MV4-11 + K-562 + COLO205 + SK-N-BE2 + OVCAR-8; conditions: read-out: apparent Kd; compound concentrations: 100 nM and 1000 nM (sheet 'Samples'), CATDS: 0.130749402221499; n = 1
[17] = test system: NUAK1; parameters: species or system human, MV4-11 + K-562 + COLO205 + SK-N-BE2 + OVCAR-8; conditions: read-out: apparent Kd; compound concentrations: 100 nM and 1000 nM (sheet 'Samples'), CATDS: 0.30685592880619; n = 1
[18] = test system: PKN3; parameters: species or system human, MV4-11 + K-562 + COLO205 + SK-N-BE2 + OVCAR-8; conditions: read-out: apparent Kd; compound concentrations:100 nM and 1000 nM (sheet 'Samples'); n = 1
[19] = test system: SIK2; parameters: species or system human, MV4-11 + K-562 + COLO205 + SK-N-BE2 + OVCAR-8; conditions: read-out: apparent Kd; compound concentrations:100 nM and 1000 nM (sheet 'Samples'); n = 1
[20] = compound concentrations:100 nM and 1000 nM (sheet 'Samples')

Cl.Cl.NCC(NC(=O)c1cc(-c2ccnc3[nH]ccc23)cs1)c1ccccc1.NCC(NC(=O)c1cc(-c2ccnc3[nH]ccc23)cs1)c1ccccc1 (centres unmarked) [GSK1229959A]
potency estimated from few doses ([1]; compound concentrations: 100 nM and 1000 nM (sheet 'Samples'), CATDS: 3.6384638335370603E-2): 79.6 nM | potency estimated from few doses ([2]; CATDS: 3.4118166315235399E-2): 97.1 nM | potency estimated from few doses ([3]; compound concentrations: 100 nM and 1000 nM (sheet 'Samples'), CATDS: 1.8316449367944E-2): 1240 nM | potency estimated from few doses ([4]; compound concentrations: 100 nM and 1000 nM (sheet 'Samples'), CATDS: 3.7046569699604799E-2): 75.5 nM | potency estimated from few doses ([5]; compound concentrations: 100 nM and 1000 nM (sheet 'Samples'), CATDS: 1.8491508517635601E-2): 1170 nM | potency estimated from few doses ([6]; compound concentrations: 100 nM and 1000 nM (sheet 'Samples'), CATDS: 2.9664861147502199E-2): 155 nM | potency estimated from few doses [7]: 1010 nM | potency estimated from few doses ([8]; compound concentrations: 100 nM and 1000 nM (sheet 'Samples'), CATDS: 3.4885156977357598E-2): 90.6 nM

NS(=O)(=O)c1ccc(NC=C2C(=O)Nc3ccc4ncsc4c32)cc1 [GW589933X]
potency estimated from few doses ([1]; compound concentrations: 100 nM and 1000 nM (sheet 'Samples'), CATDS: 2.8569630231133399E-2): 376 nM | potency estimated from few doses ([2]; CATDS: 4.4159404649836601E-2): 151 nM | potency estimated from few doses ([9]; compound concentrations: 100 nM and 1000 nM (sheet 'Samples'), CATDS: 1.74105303489548E-2): 1590 nM | potency estimated from few doses ([3]; compound concentrations: 100 nM and 1000 nM (sheet 'Samples'), CATDS: 2.0435296344387299E-2): 913 nM | potency estimated from few doses ([10]; compound concentrations: 100 nM and 1000 nM (sheet 'Samples'), CATDS: 2.5198594058055201E-2): 510 nM | potency estimated from few doses ([11]; CATDS: 3.3899738232558103E-2): 257 nM | potency estimated from few doses [12]: 888 nM | potency estimated from few doses ([13]; compound concentrations: 100 nM and 1000 nM (sheet 'Samples'), CATDS: 1.8552119857048799E-2): 1250 nM | potency estimated from few doses ([14]; compound concentrations: 100 nM and 1000 nM (sheet 'Samples'), CATDS: 1.7288492944947598E-2): 1630 nM | potency estimated from few doses ([8]; compound concentrations: 100 nM and 1000 nM (sheet 'Samples'), CATDS: 4.56646208861472E-2): 141 nM | potency estimated from few doses [15]: 1170 nM

COc1cccc(C2=C(c3c(C)n(C)c4ccccc34)C(=O)NC2=O)c1 [RO3300167-000]
potency estimated from few doses ([1]; compound concentrations: 100 nM and 1000 nM (sheet 'Samples'), CATDS: 7.9667560611670199E-2): 1520 nM | potency estimated from few doses [16]: 582 nM | potency estimated from few doses ([8]; compound concentrations: 100 nM and 1000 nM (sheet 'Samples'), CATDS: 7.9945675311768105E-2): 1510 nM

COc1cc[nH]c1/C=C1\C(=O)Nc2ccc(F)c(I)c21 [RO0281567-000]
potency estimated from few doses ([1]; compound concentrations: 100 nM and 1000 nM (sheet 'Samples'), CATDS: 0.16412118246726901): 568 nM | potency estimated from few doses ([2]; CATDS: 0.232255536891084): 309 nM | potency estimated from few doses ([13]; compound concentrations: 100 nM and 1000 nM (sheet 'Samples'), CATDS: 0.11117571470946799): 1460 nM | potency estimated from few doses ([8]; compound concentrations: 100 nM and 1000 nM (sheet 'Samples'), CATDS: 0.16614751317759599): 555 nM

NS(=O)(=O)c1ccc(N/C=C2\C(=O)Nc3ccc4ncsc4c32)cc1 [GW297361X]
potency estimated from few doses ([1]; compound concentrations: 100 nM and 1000 nM (sheet 'Samples'), CATDS: 4.1332868698359997E-2): 785 nM | potency estimated from few doses ([2]; CATDS: 4.6280622165998701E-2): 615 nM | potency estimated from few doses ([3]; compound concentrations: 100 nM and 1000 nM (sheet 'Samples'), CATDS: 3.6697746350308501E-2): 1050 nM | potency estimated from few doses ([10]; compound concentrations: 100 nM and 1000 nM (sheet 'Samples'), CATDS: 3.0344109186555501E-2): 1830 nM | potency estimated from few doses ([11]; CATDS: 3.6316988085140701E-2): 1070 nM | potency estimated from few doses [17]: 33.6 nM | potency estimated from few doses ([8]; compound concentrations: 100 nM and 1000 nM (sheet 'Samples'), CATDS: 3.8953206873676101E-2): 902 nM

CCn1c(-c2nonc2N)nc2cncc(Br)c21 [SB-738004]
potency estimated from few doses [1, 20]: 517 nM | potency estimated from few doses [9, 20]: 1420 nM | potency estimated from few doses [3, 20]: 505 nM | potency estimated from few doses [13, 20]: 445 nM | potency estimated from few doses [5, 20]: 724 nM | potency estimated from few doses [14, 20]: 1660 nM | potency estimated from few doses [6, 20]: 553 nM | potency estimated from few doses [18]: 1320 nM | potency estimated from few doses [8, 20]: 369 nM

Cn1cc(C2=C(c3c(S(C)=O)n(C)c4ccccc34)C(=O)NC2=O)c2ccccc21 (centres unmarked) [RO0317379-000]
potency estimated from few doses ([1]; compound concentrations: 100 nM and 1000 nM (sheet 'Samples'), CATDS: 0.257155893587458): 217 nM | potency estimated from few doses ([2]; CATDS: 0.121414398934197): 1050 nM | potency estimated from few doses ([8]; compound concentrations: 100 nM and 1000 nM (sheet 'Samples'), CATDS: 0.33733581248504402): 142 nM

Cc1occc1-c1nc(N)c(OC[C@@H](N)Cc2c[nH]c3ccccc23)cc1-c1cc2c(C)n[nH]c2cn1 [GSK1660450B]
potency estimated from few doses [1, 20]: 1070 nM | potency estimated from few doses [9, 20]: 339 nM | potency estimated from few doses [3, 20]: 441 nM | potency estimated from few doses [4, 20]: 38.2 nM | potency estimated from few doses [13, 20]: 273 nM | potency estimated from few doses [5, 20]: 62.6 nM | potency estimated from few doses [6, 20]: 87.6 nM | potency estimated from few doses [18]: 845 nM | potency estimated from few doses [8, 20]: 1670 nM | potency estimated from few doses [19]: 427 nM

Cc1cccc(-c2cc(-c3c[nH]nc3-c3ccccn3)ccn2)c1 [GW679395X]
potency estimated from few doses [10, 20]: 2120 nM
